This is a sample that favours compounds with a hit; in the whole collection about 2.7% have one here.
KKLEB tox = CF airway cell cytotoxicity counter-screen | AID 602141 | KKLEB CF airway cells viability, ATPlite luminescence, overnight; hits give low values; cells stimulated with P. aeruginosa culture filtrate | activity change (cytotoxicity), % at 5 µM | 360,000 tested, 0.36% active;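 active means corrected activity change at or below -50% at 5 µM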
Peg3 prom inh-1 = Peg3 promoter activity inhibition. inhibition, % at 20 µM. AID 588405. 360,000 tested, 1.7% active. HeLa PEG-Prom luciferase reporter, luminescence, overnight;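 active means inhibition of at least 50% at 20 µM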
Shn3 3UTR inh = reduces Shn3 3'UTR luciferase signal in osteoblasts; Clone20 osteoblast Shn3 3'UTR firefly luciferase, 24 h; inhibition, % at 12.5 µM; 360,000 tested, 0.52% active;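 active means mean inhibition of at least 75% with every replicate also reaching 75%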
HIF-2a block = inhibitors of HIF-2a | 786-0 RCC cells HIF-2a reporter, luciferase luminescence, overnight | inhibition, % at 18.8 µM | 360,000 tested, 0.72% active;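 active means inhibition of the luminescence signal of 40% or more relative to plate controls, in a single-dose primary screen at 18.75 µM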
CF NFkB inh = blocks PAF-induced NF-kB reporter in cystic fibrosis cells. KKLEB NF-kB-GFP reporter, GFP fluorescence overnight. inhibition, % at 5 µM. 360,000 tested, 0.86% active. AID 588850;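 active means at least 50% inhibition at 5 µM, scaled per plate between neutral and stimulator controls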;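 further: PAF is a Pseudomonas aeruginosa culture filtrate used as stimulus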
TRPM1 prom inh = inhibitors of MITF-driven TRPM1 promoter in melanoma cells | SK-MEL-5 TRPM1 promoter luciferase, 24 h | inhibition, % at 12.5 µM | 330,000 tested, 0.83% active;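 active means mean inhibition across replicates of 60% or more, whatever share of single replicates reaches that level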
Peg3 prom inh-2 = Peg3 promoter inhibition confirmation; shares compounds with Peg3 prom inh-1; HeLa PEG-Prom luciferase reporter, luminescence, overnight; inhibition, % at 20 µM; 1,300 tested, 84% active; AID 602417;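 active means at 20 µM dose, 40% or more inhibition averaged across four replicates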
CF NFkB conf = CF NF-kB inhibition confirmation, single concentration; inhibition, % at 5 µM; KKLEB CF airway cells, PAF-induced NF-kB-GFP fluorescence, overnight; AID 602472; shares compounds with CF NFkB inh; 1,300 tested, 64% active; in the data active means inhibition above about 40%;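 further: stimulus PAF is a Pseudomonas aeruginosa filtrate and not platelet activating factor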
Mdm2 MdmX conf = confirmation of inhibitors of human Mdm2/MdmX interaction, set 2; inhibition, % at 8 µM; 740 tested, 99% active; SaOS-2 split-luciferase Mdm2/MdmX complementation, luminescence; shares compounds with HIF-2a block; AID 504601;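 active means mean inhibition of the luminescence signal across two replicates at or above 26 percent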
Target sequence (O15151 whole entry, looked up): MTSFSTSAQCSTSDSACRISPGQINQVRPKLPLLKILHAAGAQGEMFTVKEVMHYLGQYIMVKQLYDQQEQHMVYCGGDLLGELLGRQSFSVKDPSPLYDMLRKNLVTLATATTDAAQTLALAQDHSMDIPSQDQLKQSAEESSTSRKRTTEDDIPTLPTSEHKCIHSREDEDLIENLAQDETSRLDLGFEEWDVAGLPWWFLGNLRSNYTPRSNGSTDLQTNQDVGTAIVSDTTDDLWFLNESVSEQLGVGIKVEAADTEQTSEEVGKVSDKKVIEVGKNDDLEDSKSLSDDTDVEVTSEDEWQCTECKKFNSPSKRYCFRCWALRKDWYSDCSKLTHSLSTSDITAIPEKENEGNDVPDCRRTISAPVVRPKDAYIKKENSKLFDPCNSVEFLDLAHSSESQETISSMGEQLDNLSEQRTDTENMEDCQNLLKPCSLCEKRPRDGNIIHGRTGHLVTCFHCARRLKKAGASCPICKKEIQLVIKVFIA
Target sequence (Q00987 whole entry, looked up): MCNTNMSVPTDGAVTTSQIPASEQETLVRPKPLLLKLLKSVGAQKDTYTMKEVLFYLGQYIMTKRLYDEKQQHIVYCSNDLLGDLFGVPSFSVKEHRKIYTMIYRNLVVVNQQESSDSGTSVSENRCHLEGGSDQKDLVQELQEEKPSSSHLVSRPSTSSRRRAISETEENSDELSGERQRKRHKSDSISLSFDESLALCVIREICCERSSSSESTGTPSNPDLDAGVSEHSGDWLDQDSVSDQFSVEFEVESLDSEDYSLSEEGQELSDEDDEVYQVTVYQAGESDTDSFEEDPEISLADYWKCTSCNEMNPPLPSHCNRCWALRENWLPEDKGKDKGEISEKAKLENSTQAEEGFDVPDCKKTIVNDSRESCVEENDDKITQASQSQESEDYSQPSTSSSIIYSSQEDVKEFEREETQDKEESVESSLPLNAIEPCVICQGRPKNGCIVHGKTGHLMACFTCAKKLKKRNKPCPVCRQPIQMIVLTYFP
HIF-2a conf = HIF-2a inhibition, single concentration confirmation; shares compounds with HIF-2a block; 786-0 RCC cells, HIF-2a luciferase reporter luminescence, overnight; 1,800 tested, 56% active; inhibition, % at 18.8 µM;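 active means mean inhibition across four replicates of at least 40 percent at the single tested concentration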
HIF-1a counter = counter-screen for HIF-2a inhibitors: HIF-1a inhibition in MiaPaCa-2 cells | shares compounds with HIF-2a block | 1,800 tested, 72% active | inhibition, % at 18.8 µM | MiaPaCa-2 HIF-1a luciferase reporter, desferoxamine, overnight;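 active means mean inhibition of the reporter signal across four replicates at the single tested dose of 50% or more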
A number is an active result; i = inactive; nt = no result given.

SMILES	KKLEB tox	Peg3 prom inh-1	Shn3 3UTR inh	HIF-2a block	CF NFkB inh	TRPM1 prom inh	Peg3 prom inh-2	HIF-2a conf	HIF-1a counter	others
O=C(OCC(=O)N1CCCCCC1)c1ccc([N+](=O)[O-])cc1Cl	i	i	i	i	i	i	nt	nt	nt
Cc1cc(C)c2nc(NNC(=O)c3ccc(S(=O)(=O)N4CCCC(C)C4)cc3)sc2c1 (centres undefined)	i	65.8	i	i	i	i	74.9	nt	nt	Mdm2 MdmX conf=85.7
COC(=O)c1ccc2nc(NC(=O)C3CCCCC3)sc2c1	i	i	i	i	i	i	nt	nt	nt
Cc1ccccc1C(=O)N1CCC(C(=O)N2CCN(c3ncccn3)CC2)CC1	i	i	i	i	i	i	nt	nt	nt
Nc1nc(CCl)nc(Nc2cccc3ccccc23)n1	-80.1	64.1	i	40.5	82.8	nt	72.4	nt	nt	Mdm2 MdmX conf=102.0
Cc1cc2sc3ccc(C#CC4(O)CCCCC4)cc3c(=O)c2cc1C	i	98.8	94.3	92.8	i	96.4	97.4	97.2	103.2	Mdm2 MdmX conf=101.5
CCCS(=O)(=O)c1cnc(C2COc3ccccc3O2)nc1N (centres undefined)	i	87.8	i	81.2	i	72.3	76.5	89.2	89.7
Cc1ccc(C2=C(O)c3ccccc3C(=O)C2=O)cc1	i	i	i	i	i	i	nt	nt	nt
CCCc1nc2oc3c(NCCCN(C)C)ncnc3c2c2c1CCCC2	i	92.4	i	i	i	77.6	93.4	nt	nt	Mdm2 MdmX conf=100.7
O=c1c2ccccc2cnn1-c1nc2ccccc2[nH]1	-50.7	107.5	87.6	92.2	i	93.3	94.9	94.5	98.6
CS(=O)(=O)N(CC(=O)NCCc1ccccc1)c1cccc([N+](=O)[O-])c1	i	i	i	i	i	i	nt	nt	nt
COc1cc(SC)ccc1C(=O)Nc1nc2ccccc2[nH]1	-95.9	109.1	96.4	96.4	i	97.0	96.3	99.5	107.4
O=C(Nc1cc(S(=O)(=O)N2CCOCC2)ccc1Cl)c1cc([N+](=O)[O-])ccc1Cl	i	108.9	i	61.6	i	i	84.2	49.7	i
Cc1cc(C)c2ccc(N)nc2c1O	i	69.8	i	i	i	74.5	58.1	nt	nt	Mdm2 MdmX conf=89.2
CC(C)(C)c1ccc(Cn2c(=O)cnc3ccccc32)cc1	i	86.3	i	62.1	i	i	77.3	66.2	86.2
COc1ccccc1N(C(=O)CCl)c1cn(C(C)=O)c2ccccc12	-102.4	66.7	i	47.7	88.7	63.1	71.8	44.2	i	Mdm2 MdmX conf=103.2
c1ccc(C(c2ccccc2)c2noc(CN3CCC(c4ccncc4)CC3)n2)cc1	i	i	i	i	i	i	nt	nt	nt
O=[N+]([O-])c1cccc(S(=O)(=O)Nc2ccc(S(=O)(=O)N3CCCC3)cc2)c1	i	i	i	i	i	i	nt	nt	nt
COc1ccc(C(=O)Nc2ccc(C)cn2)c(OC)c1	-62.9	74.3	i	62.5	i	75.0	52.4	76.1	84.8
Cc1cc(O)cc2c(=O)c3ccccc3sc12	i	i	i	i	i	i	nt	nt	nt
CCC(C)NCCCOc1ccc(Cl)cc1C(C)(C)C (centres undefined)	i	i	i	i	i	i	nt	nt	nt
CC(C)Cc1nc2oc3c(NCC(C)O)ncnc3c2c2c1CCCC2 (centres undefined)	i	i	i	i	i	i	nt	nt	nt
Cc1nn(C(C)(C)C)c(C)c1/C=N/OC(=O)Nc1ccc(Cl)cc1	-55.6	96.1	nt	90.6	i	78.5	95.4	96.1	103.3	Mdm2 MdmX conf=100.7
Cc1cccc(/C=N/Nc2ccc3ccccc3n2)c1	i	66.6	i	51.9	i	76.2	69.9	88.4	89.7
Cc1ccc(NS(=O)(=O)c2cc3c4c(cccc4c2)C(=O)NC3=O)cc1C	i	57.2	i	54.2	i	i	60.2	i	102.0
SMILES	KKLEB tox	Peg3 prom inh-1	Shn3 3UTR inh	HIF-2a block	CF NFkB inh	TRPM1 prom inh	Peg3 prom inh-2	HIF-2a conf	HIF-1a counter	others
Cc1ccc(-c2ccc(CN3C(CC(C)C)C(=O)N(Cc4cn(Cc5ccco5)nn4)CCS3(=O)=O)cc2)cc1 (centres undefined)	i	i	i	i	i	nt	nt	nt	nt
CCOC(=O)c1c(NC(C)=O)sc2c(OCC(O)CN(CC)CC)c(Br)ccc12 (centres undefined)	i	85.6	i	77.9	i	i	97.8	i	105.6
O=C(Nc1ccc(Cl)cc1)c1cc(Br)ccc1OCC(=O)N1CCOCC1	i	i	i	i	i	i	nt	nt	nt
CCc1c(C(=O)NNC(=S)Nc2ccc(S(=O)(=O)Nc3ncccn3)cc2)csc1C	i	i	i	i	i	i	nt	nt	nt
O=C(COC(=O)c1ccccc1)NC1CCCCCC1	i	i	i	i	i	i	nt	nt	nt
Cc1cc(-c2nnc(SCC(=O)Nc3cccc(Cl)c3)n2N)n[nH]1	i	i	i	i	i	i	nt	nt	nt
C(=N\Nc1ccc2ccccc2n1)/c1ccc2c(c1)OCCO2	i	78.9	i	70.8	i	89.5	77.4	91.4	100.0
COCCn1c(C)cc(C(=O)CSc2nnc(C)s2)c1C	i	94.7	i	70.3	i	66.7	74.5	84.0	i
CSc1ncccc1C(=O)N1CCN(S(=O)(=O)c2ccc(F)cc2)CC1	i	i	i	i	i	i	nt	nt	nt
CCOc1ccc(NC(=O)c2ccccn2)cc1	i	66.6	i	55.9	i	61.7	46.4	70.1	71.3
C/C(=N\Nc1ccc2nncn2n1)c1ccccn1	i	60.4	90.0	i	i	nt	59.6	nt	nt	Mdm2 MdmX conf=83.0
CNC(=O)COC(=O)c1ccccc1C(=O)c1ccc(Cl)c([N+](=O)[O-])c1	i	100.1	i	71.3	90.5	89.2	98.9	i	104.0	CF NFkB conf=111.7
CCCCCCCNC(=O)C1(CC2CC(c3cccc(Br)c3)=NO2)CCNCC1 (centres undefined)	i	99.2	90.9	i	i	98.9	98.9	nt	nt	Mdm2 MdmX conf=102.7
O=c1c(Cl)c(N2CCCCC2)cnn1-c1nc2ccccc2[nH]1	-56.1	88.0	i	69.7	i	63.7	67.0	79.3	85.7
O=C1CC2(CCN(C(=O)C3CC(=O)N(c4ccccc4)C3)CC2)Oc2ccccc21 (centres undefined)	i	i	i	i	i	i	nt	nt	nt
COc1ccc(C=C2CCC3C(=O)CCCC3(C)C2=O)cc1 (centres undefined)	i	i	i	i	i	nt	nt	nt	nt
COC(=O)c1cn(NC(=O)c2cc([N+](=O)[O-])ccc2F)c(=O)c2ccccc12	i	58.0	93.6	i	i	i	66.0	nt	nt	Mdm2 MdmX conf=95.0
